# Results reported in PubChem BioAssay.
# Results filed as inconclusive are left out. Activity calls are given as the source filed them.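 The calls were made as follows, unless noted: active = RAM network inhibition above 8.4% in each of two replicates, 3 SD over the compound average; inconclusive = above 8.4% inhibition in only one replicate; inactive = 8.4% inhibition or less in each replicate.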
# What was measured:
# [1] = Her2 expression decrease, cell viability multiplex – SKBR3 breast tumor cells, AlphaScreen, ATP viability, primary screen (AID 461;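 active = Her2 level under about 52% in both replicate screens, with viability over 70% of control, limit read from the data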;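 as to Her2 level: lower value means less Her2 protein in the cells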;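 as to viability: percent of carrier control wells set as 100% viability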); settings: SKBR3 Her2 protein level, 18-24 h, measured here: SKBR3 viability, ATP luminescence, at 10 µM
# [2] = molecular target: Receptor tyrosine-protein kinase erbB-2 (Homo sapiens) (UniProt P04626); test: as above; settings: 18-24 h, at 10 µM, stronger effect = lower value
# [3] = reduced viability of SK-BR-3 breast cancer cells – cell-based, 24 h, human, pilot screen (AID 572;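 active = viability at or below 10% of carrier control in both of two separate runs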;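 also: compound exposure lasted between 18 and 24 h rather than exactly 24 h; 100% = carrier-treated control wells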); settings: SK-BR-3 viability, CellTiter-Glo luminescence, at 10 µM, stronger effect = lower value
# [4] = HUVEC growth inhibition – cell-based, human, primary screen (AID 575;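 active = viability at or below 30% in both replicate assays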;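 also: 100% = median of untreated cell wells with 0.1% DMSO on each plate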); settings: HUVEC proliferation, CellTiter-Glo luminescence, 72 h; at 10 µM; stronger effect = lower value
# [5] = H69AR cell proliferation blockers – human, duplicate replicates, primary screen (AID 580;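 active = viability at or under a set limit in both replicates, limit being median viability minus 3 SD, cut at about 48% in these data, passing the limit was not always enough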;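 also: 100% = mean luminescence of untreated wells and 0% = no signal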); settings: H69AR lung tumor cells viability, ATP luminescence, 72 h; at 10 µM; stronger effect = lower value
# [6] = MRP1 drug-resistance reversers in H69AR cells – cell-based, doxorubicin co-treatment, pilot screen (AID 601;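 active = viability loss from added drug above about 55%, and viability with drug at most 40%, in both replicates, limit read from the data, passing the limit was not always enough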); settings: CellTiter-Glo, 72 h, at 10 µM; for differential viability (reversal): stronger effect = higher value
# [7] = yeast transport mutant growth inhibition pilot in 384-well plates, post-Golgi transport modulator project (AID 636; in the data active = inhibition above about 31%); settings: absorbance 615 nm, about 18 h, stronger effect = higher value
# [8] = growth suppression of yeast trafficking mutant, preliminary HTS, modulators of trafficking downstream of Golgi apparatus project, 1536-format plate, OD 615 nm (AID 637; in the data active = inhibition above about 30%); settings: yeast transport mutant growth, absorbance 615 nm, 18 h; stronger effect = higher value
# [9] = S. cerevisiae growth inhibition in permissive medium (OD615), pilot counter-assay for S. cerevisiae lifespan shortening project, permissive growth control (AID 705;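 active = growth inhibition above 25% in both replicates, a cutoff set 3 SD above the mean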); settings: OD615, 24 h, at 10 µM, stronger effect = higher value
# [10] = S. cerevisiae growth inhibition in restrictive medium, OD615, pilot screen, restrictive growth control, yeast lifespan reduction project (AID 706;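 active = growth inhibition above a set limit, 3 SD over mean compound inhibition, in both replicates, cut at about 43% in these data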;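 also: modified DeaD lifespan yeast strain shifted to restrictive glucose medium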); settings: OD615, 48 h, at 10 µM, stronger effect = higher value
# [11] = doxorubicin toxicity protection in MRP-1 cells – H69AR cells, CellTiter-Glo, duplicate, MRP-1 activator project, pilot screen (AID 807;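 active = viability increase at or above a cutoff of the median across tested compounds plus 3 SD, cut at about 8.5% in these data, passing the limit was not always enough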;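 also: compound pretreatment 18-22 h then 72 h combined with doxorubicin; 0% = doxorubicin alone and 100% = vehicle without doxorubicin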); settings: H69AR viability with doxorubicin, CellTiter-Glo luminescence; at 10 µM; stronger effect = higher value
# [12] = RAM pathway blockade in budding yeast – dse1pr::URA3 reporter, 5-FOA selection, pilot screen (AID 869;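 active = inhibition over a set limit, the all-compound mean plus 3 SD, in both replicate runs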;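 also: 0% = DMSO wells with no growth and 100% = 10 µM 1-NA-PP1 with full growth; RAM network block rescues cells from 5-FOA so hits raise OD615 growth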); settings: S. cerevisiae dse1pr::URA3 5-FOA growth, OD615, 2 d; at 10 µM; stronger effect = higher value; strain carries analog-sensitive mutant Cbk1 kinase
# [13] = RAM signaling pathway blockade in yeast – S. cerevisiae, Pdr1DBD-CYC8 efflux-inhibited sensitized strain, primary screen (AID 1298);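 also: 0% = DMSO untreated cells without growth and 100% = 10 µM 1-NA-PP1 full growth; higher means more yeast growth rescued from 5-FOA killing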; settings: S. cerevisiae cbk1-as DSE1-URA3 strain, 5-FOA growth OD615, 2 d; at 50 µM; stronger effect = higher value
# [14] = viability of HCT116 without oncogenic beta-catenin – human colon tumor cells, pilot screen (AID 823;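 active = cell viability at or below a set limit in both duplicate runs, the limit being the all-compound median minus 4 SD, cut at about 23% in these data, passing the limit was not always enough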;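 also: 0% = wells killed by 20 µM Hyamine and 100% = untreated DMSO cell wells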); settings: HCT116 beta-catenin knockout viability, CellTiter-Glo, 60 h; at 10 µM; stronger effect = lower value
# [15] = viability of PTEN-null HCT116 cells – cell-based, HCT116 clonal line, CellTiter-Glo, pilot screen (AID 824;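 active = viability at or below 27.92% in each of two runs, the all-compound median minus 4 SD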;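 also: 0% = 20 µM Hyamine control and 100% = vehicle cell control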); settings: HCT116 PTEN-deleted viability, 60 h, at 10 µM, stronger effect = lower value
# [16] = H69AR cells + 2 uM doxorubicin, measured here: viability with 2 uM doxorubicin, stronger effect = lower value
# [17] = H69AR cells, compound alone cytotoxicity
# Sequence of Receptor tyrosine-protein kinase erbB-2 (Homo sapiens) (P04626 whole entry, looked up): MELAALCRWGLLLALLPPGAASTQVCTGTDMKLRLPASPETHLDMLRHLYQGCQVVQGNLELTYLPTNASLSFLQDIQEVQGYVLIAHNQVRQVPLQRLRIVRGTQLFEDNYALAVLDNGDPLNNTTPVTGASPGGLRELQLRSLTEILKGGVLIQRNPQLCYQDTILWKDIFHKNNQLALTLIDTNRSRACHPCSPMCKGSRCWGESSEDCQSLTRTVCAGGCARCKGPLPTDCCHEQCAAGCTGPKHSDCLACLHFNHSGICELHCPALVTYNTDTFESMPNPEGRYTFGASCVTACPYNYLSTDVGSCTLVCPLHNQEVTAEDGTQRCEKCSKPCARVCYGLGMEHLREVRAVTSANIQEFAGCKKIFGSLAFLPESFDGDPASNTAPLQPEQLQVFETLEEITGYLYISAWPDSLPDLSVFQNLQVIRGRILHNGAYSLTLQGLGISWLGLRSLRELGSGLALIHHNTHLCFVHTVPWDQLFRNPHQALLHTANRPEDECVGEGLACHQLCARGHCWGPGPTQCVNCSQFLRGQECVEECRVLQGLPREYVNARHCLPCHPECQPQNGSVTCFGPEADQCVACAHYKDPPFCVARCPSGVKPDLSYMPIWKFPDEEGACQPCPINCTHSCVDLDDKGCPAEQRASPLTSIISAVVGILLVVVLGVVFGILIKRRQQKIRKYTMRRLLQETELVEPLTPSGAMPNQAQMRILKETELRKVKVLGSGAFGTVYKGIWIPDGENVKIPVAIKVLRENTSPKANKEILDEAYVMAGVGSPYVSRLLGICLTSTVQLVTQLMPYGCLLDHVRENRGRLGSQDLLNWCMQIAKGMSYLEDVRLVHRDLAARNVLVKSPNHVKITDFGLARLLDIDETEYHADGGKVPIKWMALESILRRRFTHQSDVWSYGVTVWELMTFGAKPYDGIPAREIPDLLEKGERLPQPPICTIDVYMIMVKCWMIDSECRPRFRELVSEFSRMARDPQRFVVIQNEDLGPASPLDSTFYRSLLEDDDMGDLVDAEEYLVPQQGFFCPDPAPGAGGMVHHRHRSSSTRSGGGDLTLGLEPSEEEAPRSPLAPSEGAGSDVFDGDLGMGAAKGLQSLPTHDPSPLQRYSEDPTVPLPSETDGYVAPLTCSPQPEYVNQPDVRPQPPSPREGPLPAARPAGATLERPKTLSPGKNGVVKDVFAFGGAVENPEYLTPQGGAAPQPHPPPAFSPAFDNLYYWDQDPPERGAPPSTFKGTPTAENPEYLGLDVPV
Compound,viability [1] [%],Her2 level [2],viability [3],viability [4],viability [5],differential viability (reversal) ([6]; H69AR cells + 2 uM doxorubicin),"viability [6, 16] [%]","viability [6, 17] [%]",inhibition [7],inhibition [8],growth inhibition [9],growth inhibition [10],viability increase [11],inhibition [12],RAM network inhibition [13],viability [14],viability [15]
CC1CCN(Cc2ccc(NC(=O)C3CCN(c4nnc(-n5cccc5)s4)CC3)cc2)CC1,86.5,90.5% (inactive),86.5% (inactive),4.64% (active),78.5% (inactive),-1.01% (inactive),79.5,78.5,-4.27% (inactive),1.33% (inactive),3.76% (inactive),2.38% (inactive),-2.95% (inactive),0.695% (inactive),4.34% (inactive),–,–
COC(=O)c1cn(NC(=O)c2cccnc2)c(=O)c2ccccc12,88,84% (inactive),88% (inactive),101% (inactive),103% (inactive),2.79% (inactive),100,103,-7.26% (inactive),1.11% (inactive),-2.23% (inactive),0.94% (inactive),–,0.92% (inactive),5.05% (inactive),101% (inactive),99% (inactive)
CCC(C)(NC(=O)CNC(C)=O)C(=O)NC1CCCCC1 (stereo unspecified),130,108% (inactive),130% (inactive),105% (inactive),94% (inactive),-3.05% (inactive),97.1,94,-5.48% (inactive),-9.52% (inactive),-15.5% (inactive),-3.8% (inactive),-1.92% (inactive),2.88% (inactive),-0.83% (inactive),–,97.7% (inactive)
CCn1c2ccccc2c2cc(Nc3cc(C)nc4ncnn34)ccc21,93,49% (active),93% (inactive),18.1% (active),29.4% (active),-28% (inactive),57.4,29.4,-1.6% (inactive),0% (inactive),–,72.4% (active),-7.76% (inactive),-0.255% (inactive),-1.23% (inactive),–,12.2% (active)
COc1ccc(-n2ncc3c(N4CCN(c5cccc(C)c5C)CC4)ncnc32)cc1,88,79% (inactive),88% (inactive),11.3% (active),27.1% (active),5.39% (inactive),21.7,27.1,-2.4% (inactive),-2.17% (inactive),-5% (inactive),-6.91% (inactive),-7.5% (inactive),1.51% (inactive),7.15% (inactive),–,–
O=c1[nH]c2ccc(Br)cc2c(-c2ccccc2)c1N1CCOCC1,91,111% (inactive),91% (inactive),60.1% (inactive),75.7% (inactive),–,–,–,0% (inactive),2% (inactive),-12.5% (inactive),-15.8% (inactive),-3.63% (inactive),1.29% (inactive),0% (inactive),92.7% (inactive),75.2% (inactive)
